Measured values: paper PMC7862700, “An all-to-all approach to the identification of sequence-specific readers for epigenetic DNA modifications on cytosine”

How the values were obtained:
Test in all cases: DAPPL (digital affinity profiling via proximity ligation, sequencing); 10 mM Tris-HCl pH 7.5, 50 mM NaCl, 1 mM DTT, 4% glycerol, room temperature, 30 min; GST-TFs on glutathione beads, 16-mer random dsDNA library, 0.1% formaldehyde crosslink after washing; high values mean tight binding
Settings in all cases: protein: recombinant; tags: N-terminal GST; dsDNA, one strand shown
FEV = molecular target: T1, FEV (Homo sapiens, UniProt Q99581 1-238)
T1 sequence: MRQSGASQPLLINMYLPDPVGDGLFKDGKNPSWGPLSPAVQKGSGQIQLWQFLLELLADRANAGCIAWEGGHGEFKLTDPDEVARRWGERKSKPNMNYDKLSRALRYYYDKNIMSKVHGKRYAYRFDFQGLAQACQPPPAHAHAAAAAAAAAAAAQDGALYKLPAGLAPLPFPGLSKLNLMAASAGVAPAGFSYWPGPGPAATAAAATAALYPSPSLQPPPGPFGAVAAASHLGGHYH
Outline: (§1)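 Binding signal is each hexamer's read frequency for a factor divided by its frequency in the tag-only sample. The factors were GST-fused human transcription factors from yeast, captured on glutathione beads, DNA-barcoded and pooled with that sample. Pools were incubated with 200 nmole of a random double-stranded 16-mer DNA library in Tris/NaCl/DTT/glycerol buffer at room temperature for 30 min, then washed, crosslinked with 0.1% formaldehyde, proximity-ligated with BsaI/T4 ligase (1 h, 37 °C), PCR-amplified and sequenced on an Illumina NextSeq500.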

ETV5 = ETV5 (Homo sapiens, UniProt P41161 1-510)
Outline: as §1

ELF3 = molecular target: T2, ELF3 (Homo sapiens, UniProt P78545 1-371)
T2 sequence: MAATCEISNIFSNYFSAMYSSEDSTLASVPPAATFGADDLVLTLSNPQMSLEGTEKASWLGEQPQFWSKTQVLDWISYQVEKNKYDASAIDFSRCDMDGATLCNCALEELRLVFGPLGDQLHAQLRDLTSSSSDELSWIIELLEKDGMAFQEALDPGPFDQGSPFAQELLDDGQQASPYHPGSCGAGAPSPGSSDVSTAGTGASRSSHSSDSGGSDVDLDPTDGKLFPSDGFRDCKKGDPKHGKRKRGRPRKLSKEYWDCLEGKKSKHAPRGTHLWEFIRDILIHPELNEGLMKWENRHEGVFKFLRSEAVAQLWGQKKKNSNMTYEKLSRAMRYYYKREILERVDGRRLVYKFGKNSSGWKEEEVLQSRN
Outline: as §1

SPDEF = molecular target: T3, SPDEF (Homo sapiens, UniProt O95238 1-335)
T3 sequence: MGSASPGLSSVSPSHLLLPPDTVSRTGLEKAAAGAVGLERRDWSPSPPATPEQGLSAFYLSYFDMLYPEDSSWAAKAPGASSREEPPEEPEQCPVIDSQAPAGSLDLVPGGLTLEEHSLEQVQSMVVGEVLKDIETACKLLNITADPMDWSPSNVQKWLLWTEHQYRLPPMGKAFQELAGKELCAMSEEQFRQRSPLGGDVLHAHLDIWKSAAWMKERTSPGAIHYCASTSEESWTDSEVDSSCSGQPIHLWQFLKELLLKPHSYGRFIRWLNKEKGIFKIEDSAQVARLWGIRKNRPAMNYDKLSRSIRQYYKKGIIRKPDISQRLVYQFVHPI
Outline: as §1

ETV7 = molecular target: T4, ETV7 (Homo sapiens, UniProt Q9Y603 1-341)
T4 sequence: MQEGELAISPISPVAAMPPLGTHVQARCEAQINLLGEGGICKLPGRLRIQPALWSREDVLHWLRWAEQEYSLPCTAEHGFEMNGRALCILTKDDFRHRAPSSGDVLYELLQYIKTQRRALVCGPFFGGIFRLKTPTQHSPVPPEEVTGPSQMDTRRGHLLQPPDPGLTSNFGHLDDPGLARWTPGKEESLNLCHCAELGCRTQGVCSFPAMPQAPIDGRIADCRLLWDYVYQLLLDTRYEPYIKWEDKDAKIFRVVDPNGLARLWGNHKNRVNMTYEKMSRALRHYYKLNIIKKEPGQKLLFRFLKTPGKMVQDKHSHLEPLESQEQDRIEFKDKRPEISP
Outline: as §1

ELK1 = molecular target: T5, ELK1 (Homo sapiens, UniProt P19419 1-428)
T5 sequence: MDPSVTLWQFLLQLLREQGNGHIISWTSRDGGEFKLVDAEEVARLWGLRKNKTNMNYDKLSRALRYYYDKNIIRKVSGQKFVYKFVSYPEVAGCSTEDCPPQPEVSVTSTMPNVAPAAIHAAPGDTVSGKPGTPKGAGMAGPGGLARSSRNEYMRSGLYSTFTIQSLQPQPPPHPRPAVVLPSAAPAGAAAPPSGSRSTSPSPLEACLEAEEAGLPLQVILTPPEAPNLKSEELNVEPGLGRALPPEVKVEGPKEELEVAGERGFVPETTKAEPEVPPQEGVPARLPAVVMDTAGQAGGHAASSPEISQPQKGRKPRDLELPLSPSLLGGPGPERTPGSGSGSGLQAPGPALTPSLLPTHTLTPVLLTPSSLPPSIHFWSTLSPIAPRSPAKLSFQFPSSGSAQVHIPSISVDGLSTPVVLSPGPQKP
Outline: as §1

GABPA = molecular target: T6, GABPA (Homo sapiens, UniProt Q06546 1-454)
T6 sequence: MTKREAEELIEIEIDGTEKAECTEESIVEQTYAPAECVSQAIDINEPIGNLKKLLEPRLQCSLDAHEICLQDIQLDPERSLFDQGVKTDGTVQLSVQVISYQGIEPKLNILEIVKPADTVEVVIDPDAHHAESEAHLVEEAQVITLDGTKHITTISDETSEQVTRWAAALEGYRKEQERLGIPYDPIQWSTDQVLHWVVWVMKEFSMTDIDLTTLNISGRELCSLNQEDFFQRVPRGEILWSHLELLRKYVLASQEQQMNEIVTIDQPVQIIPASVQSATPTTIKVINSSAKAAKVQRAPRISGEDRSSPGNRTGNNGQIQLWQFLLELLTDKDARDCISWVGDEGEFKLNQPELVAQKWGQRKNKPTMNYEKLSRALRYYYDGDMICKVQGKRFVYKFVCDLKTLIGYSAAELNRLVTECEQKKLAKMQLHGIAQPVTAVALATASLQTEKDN
Outline: as §1

ELF1 = ELF1 (Homo sapiens, UniProt P32519 1-619)
Outline: as §1

EHF = molecular target: T7, EHF (Homo sapiens, UniProt Q9NZC4 1-300)
T7 sequence: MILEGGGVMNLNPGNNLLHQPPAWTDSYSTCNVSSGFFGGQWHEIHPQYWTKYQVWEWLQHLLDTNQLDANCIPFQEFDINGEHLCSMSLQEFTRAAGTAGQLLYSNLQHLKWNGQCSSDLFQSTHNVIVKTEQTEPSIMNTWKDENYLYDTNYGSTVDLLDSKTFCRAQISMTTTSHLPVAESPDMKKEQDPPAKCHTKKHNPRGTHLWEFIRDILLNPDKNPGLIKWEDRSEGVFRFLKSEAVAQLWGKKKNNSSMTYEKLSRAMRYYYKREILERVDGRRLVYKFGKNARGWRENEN
Outline: as §1

SPIB = SPIB (Homo sapiens, UniProt Q01892 1-262)
Outline: as §1

ELF4 = ELF4 (Homo sapiens, UniProt Q99607 1-663)
Outline: as §1

ELK4 = molecular target: T8, ELK4 (Homo sapiens, UniProt P28324-2 1-405)
T8 sequence: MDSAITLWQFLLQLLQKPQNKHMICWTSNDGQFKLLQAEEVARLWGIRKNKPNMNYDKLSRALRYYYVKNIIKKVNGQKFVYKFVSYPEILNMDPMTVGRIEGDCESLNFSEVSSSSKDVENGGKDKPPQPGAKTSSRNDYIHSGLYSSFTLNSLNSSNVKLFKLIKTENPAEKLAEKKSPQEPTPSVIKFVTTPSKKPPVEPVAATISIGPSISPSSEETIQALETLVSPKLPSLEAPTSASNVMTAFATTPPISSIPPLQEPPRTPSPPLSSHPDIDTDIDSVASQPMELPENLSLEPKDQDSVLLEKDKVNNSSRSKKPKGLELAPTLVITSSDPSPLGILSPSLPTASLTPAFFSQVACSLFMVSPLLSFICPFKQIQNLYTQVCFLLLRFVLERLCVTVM
Outline: as §1

ETV2 = molecular target: T9, ETV2 (Homo sapiens, UniProt O00321 1-342)
T9 sequence: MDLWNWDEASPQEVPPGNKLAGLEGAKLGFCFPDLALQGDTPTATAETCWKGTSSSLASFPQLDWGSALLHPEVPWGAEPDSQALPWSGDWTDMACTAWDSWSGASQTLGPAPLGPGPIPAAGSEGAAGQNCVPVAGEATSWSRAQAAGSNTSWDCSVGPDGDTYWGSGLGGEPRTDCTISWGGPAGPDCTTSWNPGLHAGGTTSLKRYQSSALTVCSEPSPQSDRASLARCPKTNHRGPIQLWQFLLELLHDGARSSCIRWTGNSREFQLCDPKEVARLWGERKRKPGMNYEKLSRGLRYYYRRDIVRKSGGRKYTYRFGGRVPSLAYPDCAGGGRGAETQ
Outline: as §1

ETV1 = ETV1 (Homo sapiens, UniProt P50549 1-477)
Outline: as §1

ERF = molecular target: T10, ERF (Homo sapiens, UniProt P50548 1-548)
T10 sequence: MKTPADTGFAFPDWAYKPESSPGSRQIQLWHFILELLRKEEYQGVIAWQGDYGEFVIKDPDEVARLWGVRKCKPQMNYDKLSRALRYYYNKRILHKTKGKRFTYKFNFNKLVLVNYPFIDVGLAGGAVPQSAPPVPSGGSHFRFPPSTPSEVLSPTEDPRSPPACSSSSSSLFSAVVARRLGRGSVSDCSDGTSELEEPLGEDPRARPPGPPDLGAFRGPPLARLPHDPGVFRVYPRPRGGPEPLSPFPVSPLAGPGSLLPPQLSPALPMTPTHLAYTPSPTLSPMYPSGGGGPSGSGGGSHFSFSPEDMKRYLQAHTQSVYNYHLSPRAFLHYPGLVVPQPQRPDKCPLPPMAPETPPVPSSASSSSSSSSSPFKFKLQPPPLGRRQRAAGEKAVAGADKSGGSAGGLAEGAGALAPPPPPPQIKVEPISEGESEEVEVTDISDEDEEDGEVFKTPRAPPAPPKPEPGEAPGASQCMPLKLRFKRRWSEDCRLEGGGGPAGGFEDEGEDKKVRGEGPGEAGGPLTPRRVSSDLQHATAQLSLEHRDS
Outline: as §1

ETV3L = molecular target: T11, ETV3L (Homo sapiens, UniProt Q6ZN32 1-361)
T11 sequence: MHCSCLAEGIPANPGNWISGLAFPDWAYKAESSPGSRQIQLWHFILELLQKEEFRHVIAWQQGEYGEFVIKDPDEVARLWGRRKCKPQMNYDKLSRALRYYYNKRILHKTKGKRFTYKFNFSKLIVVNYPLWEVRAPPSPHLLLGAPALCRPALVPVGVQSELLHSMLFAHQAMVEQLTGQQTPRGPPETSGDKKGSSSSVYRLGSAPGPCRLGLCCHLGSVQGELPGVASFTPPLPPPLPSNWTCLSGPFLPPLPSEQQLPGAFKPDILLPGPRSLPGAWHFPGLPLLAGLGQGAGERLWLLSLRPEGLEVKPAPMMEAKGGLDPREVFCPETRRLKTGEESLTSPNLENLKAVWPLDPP
Outline: as §1

ETS2 = molecular target: T12, ETS2 (Homo sapiens, UniProt P15036 1-469)
T12 sequence: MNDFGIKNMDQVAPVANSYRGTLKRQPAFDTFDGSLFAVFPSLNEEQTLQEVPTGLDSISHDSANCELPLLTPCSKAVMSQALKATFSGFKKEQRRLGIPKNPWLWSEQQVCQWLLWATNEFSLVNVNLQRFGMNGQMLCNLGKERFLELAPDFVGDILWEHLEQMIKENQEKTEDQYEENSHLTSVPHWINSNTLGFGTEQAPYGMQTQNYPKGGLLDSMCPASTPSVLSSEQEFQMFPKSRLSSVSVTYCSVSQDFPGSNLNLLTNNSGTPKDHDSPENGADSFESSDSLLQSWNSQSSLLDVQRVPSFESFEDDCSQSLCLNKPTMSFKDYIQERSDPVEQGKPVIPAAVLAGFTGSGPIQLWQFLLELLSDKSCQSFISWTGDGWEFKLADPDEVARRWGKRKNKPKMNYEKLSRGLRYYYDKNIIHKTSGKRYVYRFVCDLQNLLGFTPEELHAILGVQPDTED
Outline: as §1

ETV3 = molecular target: T13, ETV3 (Homo sapiens, UniProt P41162-2 1-143)
T13 sequence: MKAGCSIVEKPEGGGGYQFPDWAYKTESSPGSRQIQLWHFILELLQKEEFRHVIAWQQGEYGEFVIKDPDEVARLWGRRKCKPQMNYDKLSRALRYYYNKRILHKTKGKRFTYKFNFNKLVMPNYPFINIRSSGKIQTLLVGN
Outline: as §1

ETV6 = ETV6 (Homo sapiens, UniProt P41212 1-452)
Outline: as §1

Sequence of ETV5 (P41161 whole entry): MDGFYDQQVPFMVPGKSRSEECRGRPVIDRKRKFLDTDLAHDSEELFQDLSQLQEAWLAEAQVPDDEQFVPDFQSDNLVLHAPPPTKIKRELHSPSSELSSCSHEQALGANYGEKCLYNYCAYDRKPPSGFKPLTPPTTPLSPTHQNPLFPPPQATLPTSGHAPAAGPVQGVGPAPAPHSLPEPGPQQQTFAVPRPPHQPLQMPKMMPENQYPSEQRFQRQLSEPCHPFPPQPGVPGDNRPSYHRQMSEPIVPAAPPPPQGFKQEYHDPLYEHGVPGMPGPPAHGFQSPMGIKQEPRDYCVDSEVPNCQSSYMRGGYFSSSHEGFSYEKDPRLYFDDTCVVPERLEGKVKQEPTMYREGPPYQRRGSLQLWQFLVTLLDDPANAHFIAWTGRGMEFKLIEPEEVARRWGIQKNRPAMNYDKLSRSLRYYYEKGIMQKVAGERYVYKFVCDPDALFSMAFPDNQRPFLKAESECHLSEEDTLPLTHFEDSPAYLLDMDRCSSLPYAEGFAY
Sequence of ELF1 (P32519 whole entry): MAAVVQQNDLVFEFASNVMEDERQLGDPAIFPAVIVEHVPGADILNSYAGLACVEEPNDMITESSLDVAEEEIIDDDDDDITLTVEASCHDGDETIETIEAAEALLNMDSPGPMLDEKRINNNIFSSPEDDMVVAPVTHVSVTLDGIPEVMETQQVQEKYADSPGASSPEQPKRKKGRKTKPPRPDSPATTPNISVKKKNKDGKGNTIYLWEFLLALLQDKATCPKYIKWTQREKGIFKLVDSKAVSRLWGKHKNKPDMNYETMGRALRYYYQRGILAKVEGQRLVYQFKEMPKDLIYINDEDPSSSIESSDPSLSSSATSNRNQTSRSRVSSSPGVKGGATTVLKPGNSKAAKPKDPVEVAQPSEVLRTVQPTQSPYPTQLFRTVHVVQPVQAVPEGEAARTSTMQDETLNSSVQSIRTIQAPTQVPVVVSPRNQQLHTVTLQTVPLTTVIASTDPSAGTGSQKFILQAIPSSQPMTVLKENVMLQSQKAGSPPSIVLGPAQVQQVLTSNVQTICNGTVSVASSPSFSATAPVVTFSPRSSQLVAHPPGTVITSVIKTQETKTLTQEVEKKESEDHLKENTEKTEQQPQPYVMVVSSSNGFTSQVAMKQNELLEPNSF
Sequence of ETV1 (P50549 whole entry): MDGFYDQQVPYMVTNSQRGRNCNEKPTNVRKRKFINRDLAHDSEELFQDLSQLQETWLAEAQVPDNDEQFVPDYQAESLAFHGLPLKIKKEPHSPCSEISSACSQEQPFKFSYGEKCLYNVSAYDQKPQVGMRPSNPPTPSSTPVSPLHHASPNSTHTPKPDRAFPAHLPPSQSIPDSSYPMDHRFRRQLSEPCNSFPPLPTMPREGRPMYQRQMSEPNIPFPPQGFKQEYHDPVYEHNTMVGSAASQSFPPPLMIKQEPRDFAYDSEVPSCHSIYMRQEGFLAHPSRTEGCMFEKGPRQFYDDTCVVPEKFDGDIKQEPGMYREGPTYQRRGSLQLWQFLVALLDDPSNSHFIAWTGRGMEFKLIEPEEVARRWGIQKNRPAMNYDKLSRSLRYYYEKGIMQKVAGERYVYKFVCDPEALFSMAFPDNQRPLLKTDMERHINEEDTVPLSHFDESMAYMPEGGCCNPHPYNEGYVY
Sequence of ETV6 (P41212 whole entry): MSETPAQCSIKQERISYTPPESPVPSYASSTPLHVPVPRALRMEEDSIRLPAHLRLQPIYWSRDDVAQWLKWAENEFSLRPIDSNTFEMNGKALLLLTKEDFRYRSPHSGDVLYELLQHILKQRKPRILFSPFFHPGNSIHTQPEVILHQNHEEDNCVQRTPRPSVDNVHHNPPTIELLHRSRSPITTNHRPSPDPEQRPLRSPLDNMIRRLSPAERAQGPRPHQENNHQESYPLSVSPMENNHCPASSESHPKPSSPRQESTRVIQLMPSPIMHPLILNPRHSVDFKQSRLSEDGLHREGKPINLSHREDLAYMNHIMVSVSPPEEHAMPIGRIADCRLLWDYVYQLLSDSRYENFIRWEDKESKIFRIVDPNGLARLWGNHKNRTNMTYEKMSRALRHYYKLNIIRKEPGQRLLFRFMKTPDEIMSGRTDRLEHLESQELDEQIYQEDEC
Sequence of SPIB (Q01892 whole entry): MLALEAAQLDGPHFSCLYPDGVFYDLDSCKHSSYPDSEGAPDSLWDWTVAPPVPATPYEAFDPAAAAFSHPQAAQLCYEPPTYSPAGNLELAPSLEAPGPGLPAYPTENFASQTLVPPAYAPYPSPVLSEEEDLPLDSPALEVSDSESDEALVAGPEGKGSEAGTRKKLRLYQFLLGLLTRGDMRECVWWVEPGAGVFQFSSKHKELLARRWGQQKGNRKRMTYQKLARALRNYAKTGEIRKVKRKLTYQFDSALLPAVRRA
Sequence of ELF4 (Q99607 whole entry): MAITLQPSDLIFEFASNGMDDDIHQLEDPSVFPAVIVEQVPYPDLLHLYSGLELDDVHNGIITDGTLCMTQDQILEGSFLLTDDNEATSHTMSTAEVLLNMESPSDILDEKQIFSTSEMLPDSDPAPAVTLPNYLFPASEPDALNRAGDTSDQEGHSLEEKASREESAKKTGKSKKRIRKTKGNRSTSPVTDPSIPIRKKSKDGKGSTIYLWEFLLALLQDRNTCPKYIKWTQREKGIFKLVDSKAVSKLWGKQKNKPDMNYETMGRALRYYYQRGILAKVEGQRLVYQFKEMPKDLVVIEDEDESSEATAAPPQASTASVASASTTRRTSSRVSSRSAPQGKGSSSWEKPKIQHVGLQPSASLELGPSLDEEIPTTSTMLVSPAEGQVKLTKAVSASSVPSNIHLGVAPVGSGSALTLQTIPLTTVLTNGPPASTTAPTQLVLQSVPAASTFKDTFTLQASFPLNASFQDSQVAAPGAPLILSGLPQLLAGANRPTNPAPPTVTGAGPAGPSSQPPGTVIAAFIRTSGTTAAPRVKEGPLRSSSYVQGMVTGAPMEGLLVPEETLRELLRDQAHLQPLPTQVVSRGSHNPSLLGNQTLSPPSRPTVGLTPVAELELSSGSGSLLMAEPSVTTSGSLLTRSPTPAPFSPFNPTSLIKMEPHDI

Row | Sequence | binding signal (FEV) | binding signal (ETV5) | binding signal (ELF3) | binding signal (SPDEF) | binding signal (ETV7) | binding signal (ELK1) | binding signal (GABPA) | binding signal (ELF1) | binding signal (EHF) | binding signal (SPIB) | binding signal (ELF4) | binding signal (ELK4) | binding signal (ETV2) | binding signal (ETV1) | binding signal (ERF) | binding signal (ETV3L) | binding signal (ETS2) | binding signal (ETV3) | binding signal (ETV6)
1 | TGACGG | 1.06 fold enrichment (6-mer frequency, TF over GST control) | 1.04 fold enrichment (6-mer frequency, TF over GST control) | 1.06 fold enrichment (6-mer frequency, TF over GST control) | 1.06 fold enrichment (6-mer frequency, TF over GST control) | 1.02 fold enrichment (6-mer frequency, TF over GST control) | – | – | – | – | – | – | – | – | – | – | – | – | – | –
2 | CATTAA | 1.01 fold enrichment (6-mer frequency, TF over GST control) | 1.07 fold enrichment (6-mer frequency, TF over GST control) | 1.05 fold enrichment (6-mer frequency, TF over GST control) | 1.01 fold enrichment (6-mer frequency, TF over GST control) | 1.05 fold enrichment (6-mer frequency, TF over GST control) | 1 fold enrichment (6-mer frequency, TF over GST control) | 1.12 fold enrichment (6-mer frequency, TF over GST control) | 1.07 fold enrichment (6-mer frequency, TF over GST control) | 1.01 fold enrichment (6-mer frequency, TF over GST control) | 1.04 fold enrichment (6-mer frequency, TF over GST control) | 1.07 fold enrichment (6-mer frequency, TF over GST control) | 1.02 fold enrichment (6-mer frequency, TF over GST control) | 1.04 fold enrichment (6-mer frequency, TF over GST control) | 1.12 fold enrichment (6-mer frequency, TF over GST control) | 1.1 fold enrichment (6-mer frequency, TF over GST control) | 1.1 fold enrichment (6-mer frequency, TF over GST control) | 1.04 fold enrichment (6-mer frequency, TF over GST control) | 1.02 fold enrichment (6-mer frequency, TF over GST control) | 1.03 fold enrichment (6-mer frequency, TF over GST control)
